Mdm2 MdmX PPI = inhibitors of human Mdm2/MdmX interaction; AID 485346; inhibition, % at 8 µM; hit rate 3% among 330,000; SaOS-2 split-luciferase Mdm2/MdmX complementation, luminescence; O15151+Q00987;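 active = inhibition of at least 50% at 8 µM in the primary screen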
Target sequence (O15151 whole entry, looked up): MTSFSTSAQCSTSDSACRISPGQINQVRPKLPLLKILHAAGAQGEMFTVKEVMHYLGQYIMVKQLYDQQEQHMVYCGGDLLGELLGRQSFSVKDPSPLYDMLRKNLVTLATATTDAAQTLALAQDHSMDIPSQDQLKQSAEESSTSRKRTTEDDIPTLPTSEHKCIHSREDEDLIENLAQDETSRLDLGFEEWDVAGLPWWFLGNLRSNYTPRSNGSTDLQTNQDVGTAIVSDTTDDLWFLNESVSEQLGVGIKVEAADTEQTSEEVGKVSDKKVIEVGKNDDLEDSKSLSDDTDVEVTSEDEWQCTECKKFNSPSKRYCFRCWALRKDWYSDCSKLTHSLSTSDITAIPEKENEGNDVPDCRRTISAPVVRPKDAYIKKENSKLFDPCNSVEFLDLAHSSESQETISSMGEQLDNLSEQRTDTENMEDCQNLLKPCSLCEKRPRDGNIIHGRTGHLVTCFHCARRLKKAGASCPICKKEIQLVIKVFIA
Target sequence (Q00987 whole entry, looked up): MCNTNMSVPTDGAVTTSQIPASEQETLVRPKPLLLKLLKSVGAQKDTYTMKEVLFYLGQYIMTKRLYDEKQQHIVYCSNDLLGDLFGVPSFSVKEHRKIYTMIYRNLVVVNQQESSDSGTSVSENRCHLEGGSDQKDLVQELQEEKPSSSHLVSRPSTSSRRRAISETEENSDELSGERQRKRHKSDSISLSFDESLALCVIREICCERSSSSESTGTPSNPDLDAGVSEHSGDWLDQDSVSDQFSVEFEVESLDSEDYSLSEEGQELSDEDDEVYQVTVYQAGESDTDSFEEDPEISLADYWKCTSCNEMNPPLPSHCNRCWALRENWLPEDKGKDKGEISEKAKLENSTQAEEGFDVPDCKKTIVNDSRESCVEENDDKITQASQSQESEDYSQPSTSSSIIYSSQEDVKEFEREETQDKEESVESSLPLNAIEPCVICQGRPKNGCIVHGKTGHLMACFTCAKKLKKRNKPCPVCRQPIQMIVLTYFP
MPTP block = permeability transition pore inhibition; isolated mouse mitochondria, Ca2+ swelling absorbance, 30 min; hit rate 1.4% among 360,000; inhibition, % at 10 µM;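 active = inhibition of 50% or more, scaled per plate between neutral and stimulator controls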;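 also: 0% = DMSO wells given calcium and 100% = 1 mM EGTA wells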
Gli-Sufu block = antagonists of Gli-Sufu signaling. Sufu-KO-LIGHT fibroblasts, Gli luciferase reporter luminescence. inhibition, % at 5 µM. hit rate 0.74% among 340,000. AID 588413;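 active = inhibition above about 55%, limit read from the data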;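 also: 0% = DMSO-treated cells and 100% = wells with medium but no cells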
Beta cell apopt = beta cell apoptosis inhibition. INS-1E cytokine-induced death, ATP luminescence, 48 h; percent of positive-control rescue, neutral wells zero. protection from apoptosis, % (no concentration beside the values). hit rate 0.8% among 300,000. AID 435005;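 active = Every replicate reaches about 75%, or at least half do and their mean reaches it too, limit read from the data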;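 also: 0% = cytokine-treated negative control wells and 100% = positive control rescue; higher means more ATP so stronger rescue from cytokine killing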
CSC inhib = cancer stem cell inhibition; cancer stem cell-like cells viability, luminescence; inhibition, % at 7.5 µM; hit rate 1.1% among 300,000; AID 2717; in the data active = inhibition above about 75%; tested in HMLE shEcad cells
NR3A LBD binder = modulates the human NR3A ligand-binding domain; Tm shift relative to glycine control, % at 25 µM; NR3A LBD differential scanning fluorimetry, Tm shift; 0% = protein alone, 100% = glycine-bound protein; hit rate 2.5% among 340,000;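 active = melting temperature shift of at least 10% of the positive control shift, at one fixed dose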
Gli antag conf = confirmation of Gli-SUFU pathway antagonists; shares compounds with Gli-Sufu block; Sufu-KO-LIGHT cells, Gli luciferase reporter, luminescence; inhibition, % at 5 µM; hit rate 40% among 2,500;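 active = mean inhibition at 5 µM reaching about 45%, limit read from the data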;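 also: plate controls were DMSO-treated cells for no effect and wells lacking cells for full effect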
SufuKO cytotox = cytotoxicity counter-screen for Gli-SUFU antagonists; shares compounds with Gli-Sufu block; Sufu-KO-LIGHT cells cytotoxicity, ATP luminescence; cytotoxicity, % at 5 µM; hit rate 32% among 2,500;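 active = mean cytotoxicity at 5 µM above about 25%, limit read from the data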;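 also: cells exposed to compound overnight for roughly 16 to 18 hours; plate controls were DMSO wells with cells for no effect and medium without cells for full effect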
Wnt3a counter = Wnt3a reporter inhibition counter-screen; shares compounds with Gli-Sufu block; Wnt-LIGHT cells, Wnt3a-driven luciferase reporter, luminescence; hit rate 20% among 2,500; AID 651995; inhibition, % at 6.25 µM;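 active = mean inhibition above about 25%, limit read from the data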
Rh123 counter = membrane potential counter-screen of mitochondrial pore inhibitors; shares compounds with MPTP block; isolated mitochondria, Rhodamine 123 fluorescence; inhibition, % at 10 µM; hit rate 78% among 5,000; AID 624504; in the data active = inhibition above about 22%;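 also: 0% = DMSO vehicle and 100% = positive control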
The depositor's hits bear a star; nt = no result given. This is a sample that favours compounds with a hit; in the whole collection about 6.6% have one here.

SMILES	Mdm2 MdmX PPI	MPTP block	Gli-Sufu block	Beta cell apopt	CSC inhib	NR3A LBD binder	Gli antag conf	SufuKO cytotox	Wnt3a counter	Rh123 counter
O=C(Nc1ccc(Cl)cc1)Nc1nnc(-c2ccncc2)s1	nt	79*	74*	99*	91*	20*	72*	25*	70*	24*
C[C@@]12C(=O)N(c3ccccc3)C(=O)N1[C@@H]1c3ccccc3OC[C@@H]1[C@H]2c1ccccc1	29	1	-7	9	-9	-1	nt	nt	nt	nt
CC1=NC(Nc2nc(C)c3ccccc3n2)=NC(C)(C)C1	19	50*	4	8	19	0	nt	nt	nt	45*
COc1ccc(NS(=O)(=O)c2ccc(N/N=C(\C)c3ccncc3)c([N+](=O)[O-])c2)cc1	33	68*	66*	50	33	21*	66*	25	35*	20*
O=C(c1ccc2c(=O)n(C3CCCC3)c(=S)[nH]c2c1)N1CCCCCC1	20	89*	57*	38	42	-5	51*	35*	-24	79*
Cc1ccc(-n2ncc3c2CC(C)(C)CC3NC(=O)CCN2CCCCC2=O)cc1 (stereo not drawn)	15	2	22	-6	-4	-3	nt	nt	nt	nt
O=C(NC(c1cccnc1)C(F)(F)F)c1cc(COc2ccc3c(c2)CCCC3)on1 (stereo not drawn)	-15	100*	61*	107*	27	-3	59*	31*	-95	86*
CCCCCCCCCCCC1N=C(N)NC(CCCO)=C1C(=O)OC (stereo not drawn)	nt	79*	78*	nt	nt	0	23	10	27*	2
Cc1ccc(S(=O)(=O)N2CCC(=O)N(CCOCc3ccc(C(F)(F)F)cc3)CC2)cc1	16	78*	52	47	-6	-3	30	13	-29	99*
O=C(COc1ccc([N+](=O)[O-])cc1)NNC(=O)Nc1ccc([N+](=O)[O-])cc1	38	67*	98*	20	3	-1	-1	-10	-2	96*
COc1ccc([C@H]2CC(=O)C=C(c3ccnc4ccc(Cl)cc34)C2)cc1	40	89*	74*	89*	33	-6	68*	21	38*	99*
CCOC(=O)c1c(C)[nH]c(C(=O)N/N=C/c2ccc(Br)cc2)c1C	46	99*	52	26	69	5	50*	61*	-18	76*
CN1C[C@@H](CO)O[C@@H](n2cnc3c(N4CCOCC4)ncnc32)C1	nt	0	nt	nt	nt	nt	nt	nt	nt	nt
O=C(Nc1ccc(F)cc1)C1CCC(CNc2c(N3CCCCC3)c(=O)c2=O)CC1 (stereo not drawn)	-10	0	6	4	-3	-2	nt	nt	nt	nt
CCc1c(C)nc2ncnn2c1NCCc1ccc(OC)cc1	30	51*	62*	97*	47	-2	61*	39*	17	65*
c1ccc(-c2n[nH]c3c2CCC3)cc1	13	-3	-2	-1	-9	0	nt	nt	nt	nt
O=C(CCN1C(=O)/C(=C\c2ccccc2F)SC1=S)Nc1ccc(C(=O)O)c(O)c1	5	-2	nt	3	-5	nt	nt	nt	nt	nt
CCCn1c(=O)c(C(=O)NNC(=O)c2ccc(Cl)cc2Cl)c(O)c2ccccc21	47	28	-8	-3	29	-5	nt	nt	nt	nt
Cc1cc(=O)[nH]c(SCC(=O)/C=C2\N(C)c3ccccc3C2(C)C)n1	-7	89*	68*	117*	-8	-6	61*	25	27*	53*
CCCOc1ccc(Br)cc1CSC(=N)N	34	97*	61*	99*	26	-1	56*	27*	18	92*
CC1CCCN(CCOc2cccc(Oc3ccccc3)c2)C1 (stereo not drawn)	26	1	51	nt	nt	-1	27	9	-14	nt
S=c1[nH]nc(CSCc2ccccc2Cl)n1C1CCCCC1	nt	-2	52	nt	nt	-6	30	20	0	nt
CC1=C(C(=O)Nc2ccc([N+](=O)[O-])cc2)C(c2cccc(C(F)(F)F)c2)NC(=S)N1c1ccccc1 (stereo not drawn)	-4	75*	4	6	33	10	nt	nt	nt	89*
Clc1cccc(N/N=C(\Cc2nc3ccccc3[nH]2)c2ccccc2)c1	5	72*	12	16	-5	31*	nt	nt	nt	70*
Cn1c(C2CCCN2C(=O)OC(C)(C)C)n[nH]c1=S (stereo not drawn)	4	-1	54	1	-8	0	12	6	-2	nt
SMILES	Mdm2 MdmX PPI	MPTP block	Gli-Sufu block	Beta cell apopt	CSC inhib	NR3A LBD binder	Gli antag conf	SufuKO cytotox	Wnt3a counter	Rh123 counter
Cc1ccc(S(=O)(=O)N(C)C)cc1NC(=S)NC(C)CCC(C)C (stereo not drawn)	-10	57*	56*	-9	-3	-25	20	20	-64	73*
NS(=O)(=O)c1ccc(CCNCc2cc(Br)ccc2OCc2ccccc2)cc1	8	66*	55*	35	-6	-4	31	4	-10	52*
CC1CCCN(c2ccc(C(=O)Nc3ccc4c(c3)OCO4)cc2[N+](=O)[O-])C1 (stereo not drawn)	34	58*	-3	6	102*	-2	nt	nt	nt	43*
COc1ccc2c(c1)N(S(=O)(=O)c1ccccc1)CCC2=O	-21	0	0	-4	-9	0	nt	nt	nt	nt
Cc1c(CCC(=O)O)c(=O)oc2cc3occ(-c4ccc(Br)cc4)c3cc12	4	1	27	8	-5	0	nt	nt	nt	nt
Cc1ccc(CNCCCn2cnc(C(=O)Nc3ccc(C)c(C)c3)n2)o1	nt	2	3	nt	nt	0	nt	nt	nt	nt
O=C(c1ccccc1)c1cc([N+](=O)[O-])ccc1N1CCCC1	23	1	-3	-13	32	3	nt	nt	nt	nt
Cn1c(C(=O)NCCC2=CCCCC2)cc2c(=O)n3ccccc3nc21	1	0	-53	-7	-11	3	nt	nt	nt	nt
CC(NC(=O)c1cc(COc2ccc3ncccc3c2)on1)c1ccc(F)cc1 (stereo not drawn)	14	94*	58*	105*	56	-1	64*	43*	16	86*
COc1ccccc1/C=C(\NC(=O)c1ccc(OC)c(OC)c1)C(=O)Nc1cccc([N+](=O)[O-])c1	-21	3	2	1	-3	-2	nt	nt	nt	nt
COC1=CC(=O)C=C(OC)C1=O	nt	1	9	nt	nt	0	nt	nt	nt	nt
CCOC(=O)c1ccc(NC(=O)Nc2ccc(OC)c(OC)c2)cc1	12	65*	61*	2	-10	16*	24	8	-9	69*
CC(NCc1ccc(OCC(N)=O)cc1)C12CC3CC(CC(C3)C1)C2 (stereo not drawn)	17	-1	51	nt	-18	1	34	12	-20	nt

Bioassay records from PubChem BioAssay.
